From PubChem
An excerpt weighted towards active compounds, which were near 2.8% of everything screened.
TGFb inhibitor: inhibitors of TGF-b signaling; AID 588855; Potency, µM (series often up to 46.1 µM), usual class: inhibitors; HepG2 CAGA-GFP TGF-b/SMAD3 reporter, GFP fluorescence, 18 h; TGF-beta stimulated, 500 pg/mL final; 410,000 tested, 1.2% active; note: nearly all actives have a fitted effect of over 65% in size
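Inhibition of TGF-beta-driven CAGA-GFP reporter expression in HEPG2 cells is measured by cellular GFP fluorescence after 18 h stimulation with 500 pg/mL recombinant TGF-beta in 1% FBS medium at 37 degrees C.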
ATXN viability: reduces viability in counter-screen for ATXN expression inhibitors | S2 cells (HEK-293 line with an ATXN2-luciferase reporter) viability, CellTiter-Fluor protease fluorescence, 24 h | Potency, µM (series often up to 56.7 µM), actives largely listed as cytotoxic | 400,000 tested, 0.49% active | AID 651635; note: nearly all actives have a fitted effect of over 40% in size
HttQ103 aggreg: mutant huntingtin aggregation inhibition | PC12 HttQ103-GFP aggregates, Acumen cytometry, 40 h | Potency, µM (series often up to 46.1 µM), most hits filed as inhibitors | 220,000 tested, 1.1% active | AID 1688; note: nearly all actives have a fitted effect of over 60% in size
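Read-out: GFP aggregate count by laser scanning cytometer (488 nm excitation, 500-530 nm emission, 1–25 µm objects >6 SD above background). Cells: PC12, inducible HTTex1-Q103-GFP, 100 nM tebufenozide; compounds titrated.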
HTT ATP protect: Huntington cell model cytoprotection by ATP luminescence. PC12 HTT-Q103 induced, cytoprotection, ATP luminescence, 40 h. Potency, µM (titrated, usually from 56.4 µM), actives largely listed as activators. 230,000 tested, 0.14% active. AID 1471; note: nearly all actives have a fitted effect of over 45% in size
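Cells were plated at 1500 per well in phenol red-free DMEM with 5% equine and 5% calf serum. Tebufenozide (100 nM final) and compounds were added, then ATPlite reagent, and luminescence was read.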
HepG2 tox: kills HepG2 cells in TGF-b inhibitor counter-screen | HepG2 CAGA-GFP viability, ATP luminescence, 18 h | Potency, µM (series often up to 46.1 µM), usual class: cytotoxic | 410,000 tested, 0.76% active | AID 588856
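HepG2 CAGA-GFP cells (1000/well, DMEM with 1% FBS) received compound, then TGF-beta at 500 pg/mL final, and were incubated 18 hours at 37 degrees C. Viability was read by CellTiter-Glo luminescence. Media-only wells were set as complete cell-killing and DMSO as no toxicity.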
ATXN2 expr inh: ATXN2 expression inhibition | HEK-293 ATXN2-luciferase reporter, luminescence, 24 h | Potency, µM (series often up to 57 µM), most hits filed as inhibitors | 360,000 tested, 0.72% active; note: nearly all actives have a fitted effect of over 55% in size
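ATXN2-luciferase reporter cells (luciferase flanked by upstream and downstream ATXN2 gene portions) were treated 24 h at 37 °C with compounds at up to 57 uM. SteadyGlo luminescence gave expression; GF-AFC fluorescence gave viability.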
Numbers stand for hits; . = inactive; ? = inconclusive; / = no result shown; [ ] = dose if it differs, or a comment. Calls come from the whole dose curve; as a rule, active = well fitted curve in the direction sought with a large enough effect; inconclusive = small, poorly fitted or top-dose-only effect, or another doubt; inactive = no such curve, though single readings can be large; an effect the other way counts as inactive or inconclusive.

SMILES	TGFb inhibitor	ATXN viability	HttQ103 aggreg	HTT ATP protect	HepG2 tox	ATXN2 expr inh
CC(C)(C)C1C/C(=C/c2ccccn2)C(=O)/C(=C/c2ccccn2)C1 (stereo not drawn)	0.891µM	1.78µM	?	.	.	1.41µM
CC(C)c1nnc(NC(=O)c2nc(S(=O)(=O)Cc3ccccc3F)ncc2Cl)s1	13µM	7.1µM	/	/	.	10µM
OC(c1cccc(Cl)c1)c1ncc(-c2ccc(Oc3ccccc3)cc2)[nH]1 (stereo not drawn)	17.8µM	/	/	/	11.2µM	?
COc1ccc2c(c1)-c1c(ssc1=S)C(C)(C)N2C(=O)CSC1=NCCS1	.	.	11µM	.[10 µM]	.	.
COC1[C@@H](O[C@@H]2O[C@H](C)[C@@H](O[C@H]3C[C@@](C)(O)[C@H](OC(=O)CC(C)C)[C@H](C)O3)[C@H](N(C)C)[C@H]2O)[C@@H](CC=O)C[C@@H](C)[C@@H](O)/C=C/C=C/C[C@@H](C)OC(=O)C[C@H]1OC(C)=O (stereo partly drawn)	/	.	/	/	/	/
O=C(NCC1CCC2(CCN(Cc3cnn(-c4ccc(F)cc4)c3)CC2)O1)c1ccccc1 (stereo not drawn)	/	.	/	/	/	/
C#CCCc1ccccc1/C=[N+](/C)[O-]	15.8µM	.	/	/	.	.
Cc1ccc(Cc2c(-c3ccc(Cl)cc3)nc3cc(C)ccn23)cc1	.	?	/	/	.	.
S=C(NCCCc1cnc[nH]1)NCCCN(CCc1ccccc1)c1ccc(Br)cn1	?	/	/	/	.	/
CC1Cc2cc(S(=O)(=O)NCc3ccccc3)ccc2N1C(=O)C1CC1 (stereo not drawn)	.	.	/	/	.	.
COc1ccc(C(CCNCc2ccc(OC(C)C)cc2)C(C)C)cc1 (stereo not drawn)	?	?	.[9.22 µM]	.[10 µM]	22µM	?
CC1(C)c2ssc(=S)c2-c2ccccc2N1C(=O)CSC1=NCCS1	.	.	.	?	.	.
COC(=O)[C@H](COC(C)(C)C)NC(=O)O[C@@H]1C(=O)c2cc(OC)ccc2O[C@H]1c1cccc(OC)c1	/	/	/	.	/	/
COc1ccc(C(=O)C(CN2CCOCC2)c2ccccc2)cc1 (stereo not drawn)	?	18µM	/	22µM	.	?
CC(C)C[C@H](NC(=O)[C@@H](Cc1c[nH]c2ccccc12)NC(=O)[C@@H](Cc1ccc(O)cc1)NC(=O)[C@@H](CO)NC(=O)[C@@H](Cc1c[nH]c2ccccc12)NC(=O)C(Cc1cnc[nH]1)NC(=O)C1CCC(=O)N1)C(=O)N[C@@H](CCCN=C(N)N)C(=O)N1CCC[C@@H]1C(=O)NCC(N)=O (stereo partly drawn)	/	/	.	.	/	/
Oc1c(N=Nc2ccccc2)sc2ccccc12	.	.	.[9.22 µM]	.[10 µM]	.	/
Cc1ccc(-n2ncc(C(=O)NCCN3CCCC3)c2C2CCN(C(=O)OC(C)(C)C)CC2)cc1	.	/	/	/	.	/
CC(C)c1nnc(NC(=O)c2nc(S(=O)(=O)Cc3ccc(F)cc3)ncc2Cl)s1	?	?	/	/	.	.
CO[C@H]1CC[C@@]2(C)[C@@H](CC[C@@H]3[C@@H]2CC[C@@]2(C)[C@H]3C[C@H](C(=O)O)O[C@]23CCCO3)C1	.	.	/	/	16µM	.
CC/C(=N\NC(=O)OC)c1ccc(OC(F)F)cc1	.	.	.	.	10µM	.
O=C(NCCCN1CCCC1)c1ccc2c(c1)N(Cc1cccc(Cl)c1)C(=O)c1ccccc1S2=O (stereo not drawn)	.	.	/	/	.	.
O=C1CN(CC(=O)N2CCCCC2)c2ccccc2O1	?	.	.	.[0.074 µM]	22µM	.
Cc1cc(O)c(C(C)C)cc1N=Cc1ccccc1[N+](=O)[O-]	.	?	/	/	.	18µM
CNC(=O)/C(C#N)=C/c1c(N(Cc2ccccc2)Cc2ccccc2)nc2c(C)cccn2c1=O	13µM	?	?	.[10 µM]	.	.
C[C@H]1CCC/C=C/[C@@H]2C[C@H](O)C[C@H]2[C@H](O)[C@H](S(=O)c2ccc(O)cc2)CC(=O)O1 (stereo partly drawn)	0.13µM	?	/	/	.	?
SMILES	TGFb inhibitor	ATXN viability	HttQ103 aggreg	HTT ATP protect	HepG2 tox	ATXN2 expr inh
CNc1ccc(Br)cc(C(=O)/C=C/c2ccc(OC)cc2)c1=O	.	.	?	/	.	?
CCOc1ccc(/C=C/c2[nH]c(=O)[nH]c(=O)c2[N+](=O)[O-])cc1	.	.	/	/	.	.
Cc1ccc(C)c(NC(=O)c2nc(S(=O)(=O)Cc3ccc(F)cc3)ncc2Cl)c1	3.5µM	/	/	/	3.5µM	/
O=C(O)COc1ccc(OCCNC[C@H](O)COc2ccccc2)cc1	/	/	/	.	/	/
O=C(CCCN1C(=O)/C(=C/c2cccc(Br)c2)SC1=S)Nc1cccnc1	?	?	?	?	.	?
CC(C)C[C@H](NC(=O)c1[nH]cnc1C(=O)Nc1ccccc1)C(=O)OC(C)(C)C	15.8µM	?	.[9.22 µM]	.[10 µM]	.	?
COc1ccccc1-c1cnc(C(O)c2cc(Cl)cc(Cl)c2)[nH]1 (stereo not drawn)	11.2µM	.	/	/	.	.
CC(=O)Nc1nc2c(ccc3ccccc32)s1	?	.	/	/	.	.
C/C(=N\Nc1cc(C)nc(-c2ccccc2O)n1)c1ccccc1	.	.	/	/	.	.
N#C/C(=C\c1ccc(OCc2ccc(C(=O)O)cc2)cc1)C(=O)N1CCOCC1	.	.	.	.[10 µM]	.	8.9µM
CCOC(=O)N1CCN(c2ncnc3scc(-c4ccc(Cl)cc4)c23)CC1	16µM	.	/	/	.	/
Cc1ccc2c(c1)C(=O)C(=O)N2CCCOc1ccccc1	18µM	.	.[9.22 µM]	.[10 µM]	.	.
O=C(c1cc2cc([N+](=O)[O-])ccc2oc1=O)N1CCN(c2ncccn2)CC1	.	.	0.71µM	?	.	.
CS(=O)(=O)Oc1ccc2c(NC(N)=O)c(C(=O)c3ccc(Cl)cc3Cl)oc2c1	/	/	/	/	/	.
COc1cc2c(Nc3ccc(Cl)c(Cl)c3F)ncnc2cc1OCC1C[C@@H]2CN(C)C[C@H]2C1	/	/	/	/	/	31µM
COc1ccc(S(=O)(=O)N2CCN(CC(=O)Nc3ccc(C)c(F)c3)CC2)cc1	.	.	.	.[10 µM]	.	.
CO[C@H]1[C@H](NC(=O)c2ccsc2)c2ccccc2C12CCN(Cc1cnn(C)c1C)CC2	/	.	/	/	/	/
C/C(=N\NC(=O)c1cc(C2CC2)nc2ccccc12)c1ccc(O)cc1O	?	?	/	/	.	2.5µM
O=C(NCc1cccc(Cl)c1)c1cc(COc2ccc3ncccc3c2)on1	?	?	.[9.22 µM]	.[10 µM]	.	?
Cc1ccc(NS(=O)(=O)c2ccc(-c3cnc(C4CC4)o3)cc2)c(C)c1	13µM	?	/	/	.	/
COc1ccc(OC2C=CC(C#Cc3ccccc3)OC2CO)cc1 (stereo not drawn)	/	/	/	.[10 µM]	/	/
Cc1ccc(CCNC(=O)CN(C)S(=O)(=O)c2cnc[nH]2)cc1	.	.	.	.[10 µM]	.	.
COc1ccc(C23CC4CC(CC(C4)C2)C3)cc1C(=O)NCCN(C)C	?	/	/	/	16µM	/
CN(C)c1ccc(C=c2c3ccccc3n3c2cc(-c2ccc(Cl)cc2)[n+]3C)cc1	?	11µM	/	/	.	?
CN1CCN(CCCNC(=O)c2ccc(/C=C3\Sc4ccccc4N(Cc4ccc(F)cc4)C3=O)cc2)CC1	?	?	?	.	.	/
O=C1CCSC2(C(=O)N(Cc3ccc(F)cc3)c3ccccc32)N1c1cccc(F)c1 (stereo not drawn)	13µM	/	/	/	.	/
COc1ccccc1-c1ccnc(-n2ncc(C(=O)NC3CCCN(Cc4ccccc4)C3)c2C)n1 (stereo not drawn)	/	.	/	/	/	/
CC(=O)OC[C@@]12C(=O)[C@@H](O)[C@@H](C)[C@]3(C[C@@H](c4ccoc4)O[C@@H]3OC(C)=O)[C@H]1CCC[C@]21CO1	/	/	/	.	/	/
O=c1c(Cl)c(Cl)cnn1Cc1ccccc1Cl	?	10µM	.	.[0.074 µM]	.	8.9µM
